Results filed as inconclusive are left out. Activity calls are given as the source filed them. The call rests on the fitted dose curve; in most records, active means well fitted curve in the direction sought with a large enough effect; inconclusive means small, poorly fitted or top-dose-only effect, or another doubt; inactive means no such curve, though single readings can be large; an effect the other way counts as inactive or inconclusive.
Tests used:
CRL-7250 = normal cell line; assay: Cytotoxic Profiling of Annotated Libraries Using Quantitative High-Throughput Screening (AID 1296008); conditions: Five cell lines viability, CellTiter-Glo ATP luminescence, 48-72 h; max response: active compounds read low; further: nearly all actives have a fitted effect of over 60% in size; on max response: on the % scale 0 is the no-effect control and ±100 the full control effect
Method in brief: (§1)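 Cytotoxicity was measured as CellTiter-Glo ATP luminescence, read after 10 min at room temperature. Compound treatment of the cells lasted 48 or 72 hr at 37 degrees Celsius in a qHTS format.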

HEK293 = assay: as above; conditions: Five cell lines viability, CellTiter-Glo ATP luminescence, 48-72 h; max response: active compounds read low
Method in brief: as §1

HaCat [1] = assay: as above; conditions: Five cell lines viability, CellTiter-Glo ATP luminescence, 48-72 h; max response: active compounds read low
Method in brief: as §1

KB-3-1 = assay: as above; conditions: Five cell lines viability, CellTiter-Glo ATP luminescence, 48-72 h; max response: active compounds read low
Method in brief: as §1

NIH3T3 [2] = assay: as above; conditions: Five cell lines viability, CellTiter-Glo ATP luminescence, 48-72 h; max response: active compounds read low
Method in brief: as §1

HACAT [3] = assay: qHTS assay to identify novel small-molecules to repurpose for Merkel cell carcinoma treatment (AID 1296009); conditions: MCC and control cell lines, CellTiter-Glo viability, 72 h; at 44.8 µM (top of the series) unless noted; further: nearly all actives have a fitted effect of over 60% in size
Method in brief: (§2)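 Cell viability, measured as CellTiter-Glo luminescence, was normalized between DMSO and no-cell wells. The cells had been exposed to 8- or 11-point compound dilutions for 72 hr at 37 degree celsius.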

NIH3T3 [4] = assay: as above; conditions: MCC and control cell lines, CellTiter-Glo viability, 72 h; at 44.8 µM (top of the series) unless noted
Method in brief: as §2

C33A = assay: Primary qHTS to identify gynecologic anti-cancer compounds using libraries of approved drugs and bioactive compounds (AID 1345084); conditions: Gynecologic cancer cell panel viability, ATPlite luminescence, 48 h; series mostly up to 57.5 µM; further: on the % scale 0 is the no-effect control and ±100 the full control effect; nearly all actives have a fitted effect of over 55% in size
Method in brief: (§3)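 Cells, 1,000 per well, were allowed to settle for 16 h at 37 C before compound addition. Five concentrations were tested for 48 h, and viability was read by ATPlite luminescence after 15 min at room temperature.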

CAOV3 = assay: as above; conditions: Gynecologic cancer cell panel viability, ATPlite luminescence, 48 h; series mostly up to 57.5 µM
Method in brief: as §3

CASKI = assay: as above; conditions: Gynecologic cancer cell panel viability, ATPlite luminescence, 48 h; series mostly up to 57.5 µM
Method in brief: as §3

Es-2 = assay: as above; conditions: Gynecologic cancer cell panel viability, ATPlite luminescence, 48 h; series mostly up to 57.5 µM
Method in brief: as §3

HeLa = assay: as above; conditions: Gynecologic cancer cell panel viability, ATPlite luminescence, 48 h; series mostly up to 57.5 µM
Method in brief: as §3

Hek293T = assay: as above; conditions: Gynecologic cancer cell panel viability, ATPlite luminescence, 48 h, control line for the selectivity index; series mostly up to 57.5 µM
Method in brief: as §3

JEG-3 = assay: as above; conditions: Gynecologic cancer cell panel viability, ATPlite luminescence, 48 h; series mostly up to 57.5 µM
Method in brief: as §3

OV90 = assay: as above; conditions: Gynecologic cancer cell panel viability, ATPlite luminescence, 48 h; series mostly up to 57.5 µM
Method in brief: as §3

PA-1 = assay: as above; conditions: Gynecologic cancer cell panel viability, ATPlite luminescence, 48 h; series mostly up to 57.5 µM
Method in brief: as §3

CC(C)(Oc1ccc(-c2nc3cc(Cl)ccc3s2)cc1)C(=O)O
inactive: outcome (CRL-7250) | max response (HEK293) -8.75% | outcome (HaCat [1]) | max response (KB-3-1) 5.1% | outcome (NIH3T3 [2]) | outcome (HACAT [3]) | outcome (NIH3T3 [4])

CC(=O)c1ccc(O[C@@H]2OC[C@@H](O)[C@H](O)[C@H]2O[C@]2(CO)O[C@H](CO)[C@@H](O)[C@@H]2O)c(O)c1
inactive: outcome (CRL-7250) | max response (HEK293) 2.18% | outcome (HaCat [1]) | outcome (KB-3-1) | outcome (NIH3T3 [2]) | outcome (HACAT [3]) inactive [at 17.4 µM] | outcome (NIH3T3 [4]) inactive [at 17.4 µM] | Potency (C33A) | Potency (CAOV3) | outcome (CASKI) | Potency (Es-2) | Potency (HeLa) | Potency (Hek293T) | Potency (JEG-3) | Potency (OV90) | Potency (PA-1)

C=C1C(=O)O[C@@H]2C[C@]3(C)[C@@H](CCC(C)=O)[C@@H]3C[C@H]12
inactive: max response (CRL-7250) 4.44% | max response (HEK293) -12.9% | outcome (HaCat [1]) | max response (KB-3-1) 2.7% | outcome (NIH3T3 [2]) | outcome (HACAT [3]) | outcome (NIH3T3 [4]) | Potency (C33A) | Potency (CAOV3) | outcome (CASKI) | Potency (Es-2) | Potency (HeLa) | Potency (Hek293T) | Potency (JEG-3) | Potency (OV90) | Potency (PA-1)

C=C1[C@@H]2CC[C@@]3(C)[C@H](c4ccoc4)OC(=O)C[C@]13O[C@H]1CC(=O)C(C)(C)[C@H](C(O)C(=O)OC)[C@]12C (some centres undefined)
inactive: max response (CRL-7250) -0.794% | max response (HEK293) -5.89% | outcome (HaCat [1]) | outcome (KB-3-1) | outcome (NIH3T3 [2]) | outcome (HACAT [3]) inactive [at 17.4 µM] | outcome (NIH3T3 [4]) inactive [at 17.4 µM] | Potency (C33A) | Potency (CAOV3) | outcome (CASKI) | Potency (Es-2) | Potency (HeLa) | Potency (Hek293T) | Potency (JEG-3) | Potency (OV90)

CC1CCC2(C(=O)O)CCC3(C)C(=CCC4C5(C)C[C@@H](O)[C@@H](O)C(C)(CO)C5CCC43C)C2C1(C)O (some centres undefined)
inactive: max response (CRL-7250) -2.68% | max response (HEK293) -0.908% | outcome (HaCat [1]) | outcome (KB-3-1) | outcome (NIH3T3 [2]) | outcome (HACAT [3]) inactive [at 17.4 µM] | outcome (NIH3T3 [4]) inactive [at 17.4 µM] | Potency (C33A) | Potency (CAOV3) | outcome (CASKI) | Potency (Es-2) | Potency (HeLa) | Potency (Hek293T) | Potency (JEG-3) | Potency (OV90) | Potency (PA-1)

COC(=O)c1c(CC=C(C)C)c(OC2OC(CO)C(O)C(O)C2O)c2ccccc2c1OC1OC(CO)C(O)C(O)C1O (centres undefined)
inactive: outcome (CRL-7250) | max response (HEK293) -10.1% | outcome (HaCat [1]) | outcome (KB-3-1) | outcome (NIH3T3 [2]) | outcome (HACAT [3]) inactive [at 17.4 µM] | outcome (NIH3T3 [4]) inactive [at 17.4 µM] | Potency (C33A) | Potency (CAOV3) | outcome (CASKI) | Potency (Es-2) | Potency (HeLa) | Potency (Hek293T) | Potency (JEG-3) | Potency (OV90) | Potency (PA-1)

N#Cc1cccc(-c2nc(-c3cccnc3)no2)c1
inactive: max response (CRL-7250) -3.07% | max response (HEK293) -8.6% | outcome (HaCat [1]) | outcome (KB-3-1) | outcome (NIH3T3 [2]) | outcome (HACAT [3]) inactive [at 17.4 µM] | outcome (NIH3T3 [4]) inactive [at 17.4 µM] | Potency (C33A) | Potency (CAOV3) | outcome (CASKI) | Potency (Es-2) | Potency (HeLa) | Potency (Hek293T) | Potency (JEG-3) | Potency (OV90) | Potency (PA-1)

CC1=CC(=O)CC(C)(C)[C@@]1(O)/C=C/C(C)O[C@@H]1O[C@H](CO)[C@@H](O)[C@H](O)[C@H]1O (some centres undefined)
inactive: max response (CRL-7250) -4.8% | max response (HEK293) -13.1% | outcome (HaCat [1]) | outcome (KB-3-1) | outcome (NIH3T3 [2]) | outcome (HACAT [3]) inactive [at 17.4 µM] | outcome (NIH3T3 [4]) inactive [at 17.4 µM] | Potency (C33A) | Potency (CAOV3) | outcome (CASKI) | Potency (Es-2) | Potency (HeLa) | Potency (Hek293T) | Potency (JEG-3) | Potency (OV90) | Potency (PA-1)

Cc1onc(-c2ccccc2Cl)c1C(=O)N(C)c1ccc(Cl)cc1
inactive: outcome (CRL-7250) | max response (HEK293) -12.8% | outcome (HaCat [1]) | max response (KB-3-1) 4.59% | outcome (NIH3T3 [2]) | outcome (HACAT [3]) | outcome (NIH3T3 [4]) | Potency (C33A) | Potency (CAOV3) | outcome (CASKI) | Potency (Es-2) | Potency (HeLa) | Potency (Hek293T) | Potency (JEG-3) | Potency (OV90)

C[C@@H]1O[C@@H](O[C@H]2[C@H](O[C@H]3[C@H](O[C@H]4CC[C@@]5(C)C(CC[C@]6(C)C5CC=C5[C@@H]7CC(C)(C)C[C@@H](O)[C@]7(C)CC[C@]56C)[C@@]4(C)CO)O[C@H](C(=O)O)[C@@H](O)[C@@H]3O)O[C@H](C(=O)O)[C@H](O)[C@@H]2O)[C@H](O)[C@H](O)[C@H]1O (some centres undefined)
inactive: max response (CRL-7250) -5.52% | max response (HEK293) -6.47% | outcome (HaCat [1]) | max response (KB-3-1) -1.92% | outcome (NIH3T3 [2]) | outcome (HACAT [3]) inactive [at 9.27 µM] | outcome (NIH3T3 [4]) inactive [at 9.27 µM] | activity change, negative = cytotoxicity (C33A) 8.86% [at 11.6 µM] | activity change, negative = cytotoxicity (CAOV3) -0.141% [at 11.6 µM] | activity change, negative = cytotoxicity (CASKI) 16.2% [at 11.6 µM] | activity change, negative = cytotoxicity (Es-2) -1.06% [at 11.6 µM] | activity change, negative = cytotoxicity (HeLa) 4.67% [at 11.6 µM] | activity change, negative = cytotoxicity (Hek293T) 5.2% [at 11.6 µM] | activity change, negative = cytotoxicity (JEG-3) 7.1% [at 11.6 µM] | activity change, negative = cytotoxicity (OV90) 2.01% [at 11.6 µM] | activity change, negative = cytotoxicity (PA-1) 0.484% [at 11.6 µM]

Reference: PubChem BioAssay (NCATS)
